Hits are enriched below; roughly 7.9% of the tested compounds scored in any of these assays.
HT1080NT lethal: qHTS for induction of synthetic lethality in tumor cells producing 2HG: qHTS for the HT-1080-NT fibrosarcoma cell line; Potency, µM (doses to about 46.1 µM), without a hit: at the highest dose activity, negative = less viability, usual class: cytotoxic; HT-1080-NT fibrosarcoma viability, CellTiter-Glo ATP luminescence, 48 h; AID 686970, 2013; 1.6% of 360,000 active;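 also: NT is the 2HG producing partner of a matched IDH1 knockdown line; 0% = DMSO-treated cells and -100% = media-only wells without cells; nearly all actives have a fitted effect of over 55% in size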
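HT-1080-NT fibrosarcoma cells (2HG-overproducing), 750 cells/well in RPMI with 5% FBS, dosed after 2 h and incubated 48 h at 37C. CellTiter-Glo luminescence normalized to DMSO and no-cell wells; concentration-response curves fitted and classed.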
HT1080 IDH1KD tx: qHTS for induction of synthetic lethality in tumor cells producing 2HG: qHTS for the HT-1080-IDH1KD cell line | HT-1080 IDH1 knockdown viability, ATP luminescence, 48 h | 2% of 360,000 active | Potency, µM (titrated, usually from 46.1 µM), for inactives: at the highest dose activity, negative = toxicity, usual class: cytotoxic;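 also: 0% = DMSO wells and -100% = cell-free medium wells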
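% activity derives from luminescence (CellTiter-Glo), normalised to DMSO and no-cell wells. HT-1080-IDH1KD cells, 750/well, had 48 h compound exposure at 37 °C.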
KB-V1 cytotox: qHTS assay for MDR1-selective chemotherapeutics: Primary screen using the drug-selected MDR subline cells KB-V1. KB-V1 MDR cells viability, CellTiter-Glo, 72 h. Potency, µM (doses to about 46.1 µM), most hits filed as cytotoxic. 3.4% of 400,000 active; also: % is scaled to controls: 0 for no effect and ±100 for the full control effect; nearly all actives have a fitted effect of over 60% in size
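Compound-treated KB-V1 multidrug-resistant cells, 72 h, 37 degrees C; viability by CellTiter-Glo. Fitted qHTS curves give the values.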
SW480 rerep: A quantitative high throughput screen for small molecules that induce DNA re-replication in SW480 colon adenocarcinoma cells | AID 624297, 2012 | SW480 DNA re-replication, Hoechst DNA content imaging, 48 h | 1.8% of 340,000 active | Potency, µM (highest dose often 46.1 µM), without a hit: at the top dose re-replication activation, most hits filed as activators; also: % of control where 0% means no effect; nearly all actives have a fitted effect of over 55% in size
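DNA re-replication was detected as more nuclei of elevated Hoechst intensity after 48 hr exposure to compound (23 nL pinned per well of 250 cells).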
MCF10A rereplic: A quantitative high throughput screen for small molecules that induce DNA re-replication in MCF 10a normal breast cells; AID 624296, 2012; MCF 10A DNA re-replication, Hoechst nuclear intensity, 48 h; 2.9% of 350,000 active; Potency, µM (top dose mostly 46.1 µM), without a hit: top-dose activity, positive = re-replication, hits mostly activators; also: % of control where 0% means no effect; nearly all actives have a fitted effect of over 50% in size
KB-3-1 tox: qHTS assay for MDR1-selective chemotherapeutics: Primary screen using the parental adenocarcinoma cell KB-3-1. KB-3-1 viability, CellTiter-Glo ATP luminescence, 72 h. Potency, µM (series often up to 46.1 µM), most hits filed as cytotoxic. 1.4% of 400,000 active. AID 1347075, 2019; also: % is scaled to controls: 0 for no effect and ±100 for the full control effect; nearly all actives have a fitted effect of over 60% in size
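Viability of parental KB-3-1 cells, measured by CellTiter-Glo luminescence, followed a 72 h incubation at 37 °C with pinned compounds in phenol-red-free DMEM containing 10% FBS.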
The depositor's hits bear a star; i = inactive; ? = inconclusive; nt = no result shown; ! = a repeat was not active; [ ] = another dose, or the depositor's remark. Calls follow the shape of the dose curve; as a rule, active = well fitted curve in the direction sought with a large enough effect; inconclusive = small, poorly fitted or top-dose-only effect, or another doubt; inactive = no such curve, though single readings can be large; an effect the other way counts as inactive or inconclusive. Potency is read from the fitted curve at half-maximal effect.

SMILES	HT1080NT lethal	HT1080 IDH1KD tx	KB-V1 cytotox	SW480 rerep	MCF10A rereplic	KB-3-1 tox
Cc1ccc(Nc2cc(C(=O)NCCCN3CCOCC3)c3ccccc3n2)cc1C	23µM*	?	i	?	10µM*	i
CC1(C)OC(=O)C2(Cc3cc([N+](=O)[O-])ccc3N3CCCCC32)C(=O)O1 (stereo not given)	nt	nt	i	nt	nt	i
CCc1ccc(Nc2ccc(S(=O)(=O)N3CCOCC3)cc2[N+](=O)[O-])cc1	-3%	1%	23µM*	3%	-9%	i
O=C(NCC(c1ccco1)N1CCc2ccccc21)C(=O)Nc1ccccc1 (stereo not given)	-14%	-4%	i	-476%	12%	i
COc1ccc(CNc2nc(Cl)nc3nc[nH]c23)cc1	nt	nt	i	nt	nt	?
CCCCCOc1ccc(C(=O)NCC2(c3ccccc3)CCOCC2)cc1	-5%	?	23µM*	3%	22%	i
CN(C1=NS(=O)(=O)c2ccccc21)c1ccc(OC(=O)c2ccccc2F)cc1	4%	3%	i	nt	nt	i
CCOc1ccc(CN(C(=O)c2oc3cc(C)ccc3c2C)C2CCS(=O)(=O)C2)cc1 (stereo not given)	?	?	?	21µM*	15µM*	?
CCCN1CCN(C(=S)Nc2ccccc2C(F)(F)F)CC1	0%	-13%	3.3µM*	-1%	24%	21µM*
O=C(N/N=C/c1ccc([N+](=O)[O-])o1)c1cc(-c2cccc(Br)c2)nc2ccccc12	?	?	?	15%[9.22 µM]	29%	?
O=C1N(CCCN2C(=O)C3(OCCO3)c3ccccc32)c2ccccc2C12OCCO2	-7%	-19%	12µM*	-10%	5%	i
C(=Nn1cnnc1)c1ccc2c(c1)CCC2	-1%	4%	?	nt	nt	16µM*
Cn1c(=O)c2c(nc(SCC(=O)Nc3ccc(F)cc3F)n2Cc2ccccc2)n(C)c1=O	nt	nt	i	nt	nt	i
CCOc1ccc(CCNC(=O)c2cnc3c(-c4ccc(F)cc4)c(C)nn3c2C)cc1	nt	nt	i	nt	nt	i
COc1cn(-c2ccccc2)nc1C(=O)Nc1ccc(C)cc1	-16%	-8%	i	?	14%	i
Cc1c(C(=O)N2CCC2(C)C(=O)O)oc2ccccc12 (stereo not given)	?	?	i	nt	nt	i
CC1=CC2=C(C=O)C(=O)C(C)(O)C(O)C2=CO1 (stereo not given)	?	-25%	i	nt	nt	i
COc1ccc(Cl)cc1NC(=O)C(C)Sc1nnc(C2CC2)n1C1CC1 (stereo not given)	-1%	-1%	18µM*	-3%	2%	i
O=C(O)c1n[nH]c2c1CCCC2	7%	12%	i	-4%	-5%	i
O=C(COc1ccc(S(=O)(=O)NC2CCCCC2)cc1Cl)Nc1ccc2c(c1)OCO2	?	?	10µM*	2%	?	?
CCOc1cc(/C=C2\CN(C)C/C(=C\c3ccc(O)c(OCC)c3)C2=O)ccc1O	4.1µM*	4.6µM*	21µM*	1.6µM*	0.73µM*	7.3µM*
Cc1occc1C(=O)N/N=C/C=C\c1ccccc1[N+](=O)[O-]	29%	19%	i	0%	1%	i
CCCCCCCCCCN(CCCCCCCCCC)c1ccccc1	nt	nt	i	nt	nt	i
Cn1cnc([N+](=O)[O-])c1S(=O)(=O)Oc1cccc2ccccc12	1.2µM*	2.6µM*	?	6.5µM*	5.8µM*	?
O=C1Nc2ccc(S(=O)(=O)N3CCCCCC3)c3cccc1c23	-1%	-9%	i	0%	21µM*	i
SMILES	HT1080NT lethal	HT1080 IDH1KD tx	KB-V1 cytotox	SW480 rerep	MCF10A rereplic	KB-3-1 tox
COc1ccc(CNC(=O)Nc2nc(C(N)CCc3ccccc3)cs2)cc1 (stereo not given)	18µM*	?	i	nt	nt	?
CCOc1ccc(C2NC(=O)NC(C)=C2C(=O)OCc2ccccc2)cc1 (stereo not given)	?	?	?	?	21µM*	?
COc1ccccc1CC(=O)N1CCN(c2cccc(C(F)(F)F)c2)CC1	?	-16%	12µM*	-3%	5%	i
CCc1ccc2c(c1)c1nc(C)sc1n2CC(=O)OC	2%	2%	i	-5%	-7%	i
Cc1ccc(NC(=O)Cn2cc(C(=O)c3ccco3)c3ccccc32)cc1C	nt	nt	?	nt	nt	i
COCCCN=C1NN=C(c2cc(C)n(Cc3ccccc3Cl)c2C)CS1	4.6µM*	7.3µM*	1.5µM*	0.65µM*	?	1.3µM*
CCOC(=O)N1CCN(c2ccc(S(=O)(=O)N(Cc3ccccc3)Cc3ccccc3)cn2)CC1	-5%	-7%	5.8µM*	2%	-7%	i
CCC1=C(c2ccc(C)cc2)S(=O)(=O)N=C1N1CCC(C(=O)NCc2ccc(N(C)C)cc2)CC1	nt	nt	i	nt	nt	i
Cc1ccc(C(=O)N/N=C\C2CC=CCC2)cc1[N+](=O)[O-] (stereo not given)	-25%	?	?	2%	-15%	i
C=CCn1c(SCC(=O)c2[nH]c(C)c(C(=O)OCC)c2C)nc2scc(-c3ccc(OC)c(OC)c3)c2c1=O	5%	21%	?	13µM*	3.3µM*	i
Cc1cc(C2(c3ccc(O)c(C)c3)OC(=O)c3ccccc32)ccc1O	0%	-6%	i	?	?	i
Cc1cc(C)c2oc(-c3ccc(C)c(NC(=S)NC(=O)c4cccs4)c3)nc2c1	-2%	-4%	i	-3%	9.2µM*	i
COc1ccccc1CNS(=O)(=O)c1ccc(-c2cnc(C3CC3)o2)cc1	4.6µM*	?	5.8µM*!	?	?	?
